Here are results for 42 sequences from paper PMC7819943, “Rice protein-binding microarrays: a tool to detect cis-acting elements near promoter regions in rice”.

Over roughly 68,000 sequences, “fluorescence intensity (a.u.)” has its median near 9,100; the highest 2% begin near 16,000. This is one part of a sample in which the highest values are shown more often than they occur.

This experiment deals with OsWRKY34 (Oryza sativa, UniProt Q0JBA9 1-250). Put plainly: protein-binding microarray (RPBM); PBS, 2% BSA, 51.3 ng/ul salmon testes DNA, 50 uM zinc acetate, 200 nM TF, 25 C, 1 h; high values mean tight binding. The settings on record: protein: recombinant; tags: N-terminal polyhistidine and DsRed monomer fusion (pET32a); label: CyDye5-dUTP incorporated in the synthesized complementary strand; 3' TTTTT single-stranded linker to array surface; dsDNA, one strand shown. The method, boiled down: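 Ni–NTA purification followed expression in E. coli BL21-CodonPlus of transcription factors fused N-terminally to a polyhistidine tag and DsRed. At 200 nM in PBS with 2% BSA, salmon testes DNA and 50 µM zinc acetate, the protein was incubated for 1 h at 25 °C with a custom Agilent array that had been primer-extended with Cy5-dUTP and blocked with 2% BSA. After washing, the array was read on an Axon 4000B scanner. The binding signal is per-feature fluorescence intensity in arbitrary units.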
Sequence of OsWRKY34 (Q0JBA9 entry or part of it): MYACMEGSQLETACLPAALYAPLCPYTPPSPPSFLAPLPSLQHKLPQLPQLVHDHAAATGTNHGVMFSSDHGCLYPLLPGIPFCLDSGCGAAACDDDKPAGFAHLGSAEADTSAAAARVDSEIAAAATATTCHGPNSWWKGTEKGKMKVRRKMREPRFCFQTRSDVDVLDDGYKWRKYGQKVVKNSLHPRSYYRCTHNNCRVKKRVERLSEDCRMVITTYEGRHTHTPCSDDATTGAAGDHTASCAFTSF
In the case of “CTATATCGCACGTACTCCGGTACCAACGATCCTATACCATCGGAGTCACCTAGTGCAG”, the binding signal is 9910 fluorescence intensity (a.u.).
For “ACCTGTTTCGTTCGTCCACGCCAGCGCCAACCGGACATGACGGAGTCACCTAGTGCAG”, the binding signal was 9460 fluorescence intensity (a.u.).
For the sequence “CCTCCGTTTTTAAATATTTGATGCCGTTGACTTTTTAAAACGGAGTCACCTAGTGCAG”, the binding signal was 19900 fluorescence intensity (a.u.).
As for “CAGCGGAGAGCGGCGGCGGCGAGTAGGATGGGGTTTGATTCGGAGTCACCTAGTGCAG”, the binding signal was 8380 fluorescence intensity (a.u.).
On to “GACCTTATTTGCATTGATTGACCTTATTTGCATTGATTTTCGGAGTCACCTAGTGCAG”, for which the binding signal was 19700 fluorescence intensity (a.u.).
With “GCGGGCTGTTTTTTTCTTGCGGTTTGGTTTGGGATTTCTGCGGAGTCACCTAGTGCAG” the figure was 17400 fluorescence intensity (a.u.); with “CGTTCCTTGGTATTCTCCCTCGTGGTGTAAATGTACGTATCGGAGTCACCTAGTGCAG”, 9740 fluorescence intensity (a.u.); with “AGGGTTTGTTTGTTTATTTGTTTGTTTGATCGGTGTGGGGCGGAGTCACCTAGTGCAG”, 13300 fluorescence intensity (a.u.).
Regarding “AGCTGGTCATATTCTATGTTGATTATCTTCATGGTATGAACGGAGTCACCTAGTGCAG”, the binding signal is 9730 fluorescence intensity (a.u.).
Regarding “GCGGAGGAGGTGGTGGTGGTGGAGGAGGAGGAGGCCAAGGCGGAGTCACCTAGTGCAG”, the binding signal was 19300 fluorescence intensity (a.u.).
Turning to “TTATAAGATGTTTTGACTTTGGTCAAAGTCAAACTATTTCCGGAGTCACCTAGTGCAG”, the binding signal is 16600 fluorescence intensity (a.u.).
Take “CAGGTCATTTTGGTGTGTGCTTTGCGGTATTAACTCGTGCCGGAGTCACCTAGTGCAG”: the binding signal was 8700 fluorescence intensity (a.u.).
“AGAGTTTGGCATACTCCTACGTATCATTGTCGACCTTTAGCGGAGTCACCTAGTGCAG”: the binding signal is 8340 fluorescence intensity (a.u.).
Consider “TGCTTGTTCCGGTTCCTTCCCAACCCTTTTGCAAGAACACCGGAGTCACCTAGTGCAG”, for which the binding signal is 9120 fluorescence intensity (a.u.).
For “TCTCACTCTCTCACACACACACTCTCTCTCTCTGCTAGCTCGGAGTCACCTAGTGCAG”, the binding signal was 9820 fluorescence intensity (a.u.).
In the case of “CTACTCCCTCCATTTCGAAATGTTTGACACCGTTGACTTTCGGAGTCACCTAGTGCAG”, the binding signal is 13900 fluorescence intensity (a.u.).
Take “ACTTTCCTACACACAAACTTTCAACTTTTTCATCACATCGCGGAGTCACCTAGTGCAG”: the binding signal is 8900 fluorescence intensity (a.u.).
On to “TGTACTGTAGGGGTGGGATTGTGATTGGAAAATGAATGAACGGAGTCACCTAGTGCAG”, for which the binding signal was 18600 fluorescence intensity (a.u.).
In the case of “ACATTAACTAAATGGTGGAGGGCAGGGGTTCGTCTTTCTTCGGAGTCACCTAGTGCAG”, the binding signal is 13600 fluorescence intensity (a.u.).
In the case of “CACCACCTTTGTTTGCTGCTCTCCATTTTTTTTCTTCGTTCGGAGTCACCTAGTGCAG”, the binding signal was 10200 fluorescence intensity (a.u.).
For “CCTCCGCTCCTAAATATTTGACACCGCTGACTTTTTAAAACGGAGTCACCTAGTGCAG”, the binding signal was 11100 fluorescence intensity (a.u.).
In the case of “TACTCCCTCTGTTTTTTAATAGATGACGCCGTTGACTTTTCGGAGTCACCTAGTGCAG”, the binding signal is 17100 fluorescence intensity (a.u.).
For “ACGCTGTTGATTTTTTTAAACATGTTTGACCGTTCGTCTTCGGAGTCACCTAGTGCAG”, the binding signal is 13200 fluorescence intensity (a.u.).
“CTTCTACTGCGTCGACTTGGAATTTTGCCGAATCTTTTTTCGGAGTCACCTAGTGCAG”: the binding signal was 10400 fluorescence intensity (a.u.).
Regarding “AGCCGATCAGCTTCCAGCTCTTCATCCCAGCTTGCATCGTCGGAGTCACCTAGTGCAG”, the binding signal was 9300 fluorescence intensity (a.u.).
On to “AGTATCAAGCGATACAGGAGCTCCTCACTCCATCTCTCTACGGAGTCACCTAGTGCAG”, for which the binding signal is 8330 fluorescence intensity (a.u.).
With “GACCCACCACCACCACCACGCCGCGAGCACGCGAGCGAACCGGAGTCACCTAGTGCAG” the figure was 8880 fluorescence intensity (a.u.); with “GCATTCACTCCATCGCACCACTTCATGCCGCAAAATGTTTCGGAGTCACCTAGTGCAG”, 9970 fluorescence intensity (a.u.).
Next, “AGAATGTTTGCTCAAAGTATGTTTTTGTCATCTGTTTTTCCGGAGTCACCTAGTGCAG”: 8800 fluorescence intensity (a.u.).
Turning to “TTGGGGTTGGACCGGTTTTCATCTGTTCTTGTCCTGAGAGCGGAGTCACCTAGTGCAG”, the binding signal is 10800 fluorescence intensity (a.u.).
Next, “GGCCGAGCAGGTCTCCCGCGCCTTCGACATCCCTCTGCCACGGAGTCACCTAGTGCAG”: 8600 fluorescence intensity (a.u.).
Regarding “CTAGATTTTTTGGTGACATTTTTTAGTTGGTGTGCACGTGCGGAGTCACCTAGTGCAG”, the binding signal was 10200 fluorescence intensity (a.u.).
Consider “GCCTCTGTTCTTCCACTCATTATTATCATTTGCAGCTCCGCGGAGTCACCTAGTGCAG”, for which the binding signal was 10400 fluorescence intensity (a.u.).
Take “CCGCCGGACTCTCAAAATCCCAAGTCTCAACTCGATCAGCCGGAGTCACCTAGTGCAG”: the binding signal is 8170 fluorescence intensity (a.u.).
Turning to “CAAAAACACTCCACATATTTTTCCTTTTAGTTACGTAATTCGGAGTCACCTAGTGCAG”, the binding signal was 9500 fluorescence intensity (a.u.).
As for “TGCACTAGTATGTATGACGTTGACTGTTTTTTTAAGGACGCGGAGTCACCTAGTGCAG”, the binding signal is 10200 fluorescence intensity (a.u.).
“GTAGGGGTGGTGGATTTTTTTTTATTTGCTGAGATGATTTCGGAGTCACCTAGTGCAG”: the binding signal was 20600 fluorescence intensity (a.u.).
As to “TTCGTGTTTTGCTGGAGTTGGAGTTGCTGCATTGGGTTTACGGAGTCACCTAGTGCAG”, the binding signal is 10700 fluorescence intensity (a.u.).
On to “TCTTTCCTGTTTCCGCTTGGTTTTCCGGTGTTTATTTTGTCGGAGTCACCTAGTGCAG”, for which the binding signal was 14200 fluorescence intensity (a.u.).
As to “TTTCTTCCATACTGAAATGTGTATCTTAGCTACTGAAGCTCGGAGTCACCTAGTGCAG”, the binding signal was 8440 fluorescence intensity (a.u.).
Next, “TGTGCGCGTGTTGTTTTTTTGGCTTCTTTTTCGCTTGCCACGGAGTCACCTAGTGCAG”: 11400 fluorescence intensity (a.u.).
Next, “TATCTAATAATTGGATGGTTACAACCAAATACTTCTACATCGGAGTCACCTAGTGCAG”: 9870 fluorescence intensity (a.u.).
